The source of these data is PubChem BioAssay (Tox21).

Results filed as inconclusive are left out. Unmarked numbers belong to inactive results. Calls of active or inactive are those of the source. Calls follow the shape of the dose curve; as a rule, active = well fitted cell-killing curve with a large enough effect in the repeat runs; inconclusive = weak or mixed curves, or effect the other way; inactive = no such curve, though single readings can be large or run the other way.
% is scaled to controls: 0 for no effect and ±100 for the full control effect; potency is read from the fitted curve at half-maximal effect.

The assay is described as follows: qHTS assay to identify small molecule antagonists of the sonic hedgehog signaling (Shh) pathway - cell viability counter screen (AID 1259367). Also: nearly all actives have a fitted effect of over 55% in size. Particulars: NIH/3T3 Gli1-Luc viability, CellTiter-Fluor, 24 h; series mostly up to 92.4 µM; viability change, negative = cytotoxic: at the top concentration. The text has this:
National Center for Advancing Translational Sciences [NCATS]
NIH Chemical Genomics Center [NCGC]
U.S. Environmental Protection Agency [EPA]
National Institutes of Environmental Health Sciences [NIEHS]
National Toxicology Program [NTP]
U.S. Food and Drug Administration [FDA]
The sonic hedgehog (Shh) pathway is essential for normal embryonic development. Dysregulation of the Shh pathway can cause severe developmental defects in organs. Therefore chemicals that interfere with the pathway are potential developmental toxicants. A cell line designated 3T3Gli1-Luc (DMB/OARSA/CFSAN/FDA, Laurel, MD), a NIH/3T3 derived clone containing stably integrated Gli1-Luc reporter is used to detect chemical interference of the Shh pathway, by changes in the expression of the firefly Luc gene under the control of the Gli1 transcriptional response element. This cell line was used to screen Tox21 libraries for identifying and prioritizing the potential developmental toxicants that interfere Shh pathway. Conditioned medium-stimulated mode was used to screen for chemicals inhibiting Shh signaling. The cytotoxicity of the compounds was tested in parallel by measuring the cell viability using CellTiter-Fluor assay system (Promega, Madison, WI) in the same wells.
Tox21 Assay Protocol Summary:
3T3 Gli1-Luc cells were dispensed at 2,000 per well in 5uL of culture medium into white solid bottom 1536-well plates (Greiner Bio-One, Monroe, NC) using a Multidrop Combi (Thermo Scientific, Waltham, MA) dispenser. The assay plates were incubated at 37 C and 5% CO2 for 4hr, and then 23nL of compounds dissolved in DMSO and positive control were transferred using a Pintool station (Wako, San Diego, CA). The compound transfer was followed by the addition of 1ul conditioned medium or assay buffer using two separate tips of Flying Reagent Dispenser (FRD, Aurora Discovery, San Diego, CA). The assay plates were incubated at 37C and 5% CO2 for 24hr. For viability read, after 23hr of compound treatment, 1uL of CellTiter-Fluor reagent (Promega Corporation, Madison, WI) was added to each well of the assay plates using Flying Reagent Dispenser (FRD, Aurora Discovery, San Diego, CA) and incubated the assay plates at 37C for 1hr. The fluorescence signal was quantified using a ViewLux plate reader (Perkin Elmer, Shelton, CT).
Regarding `C1CCC2OC2C1` (stereo not given), the “viability change, negative = cytotoxic” value was 0.241%.

Regarding `Cc1cc(NC(=O)C(=O)O)cc(C)c1Oc1ccc(O)c2c1CCC2`, the “viability change, negative = cytotoxic” value was -9.21%.

On to `O=C(Nc1ccccc1)OCC(CN1CCCCC1)OC(=O)Nc1ccccc1` (stereo not given), for which the “viability change, negative = cytotoxic” value was -20.8% [at 42.5 µM]. Consider `CCc1nn(C2CCCCC2)c2cc(C3(C#N)CCC(C(=O)O)CC3)ccc12` (stereo not given), for which the Potency is 27.3 µM (active). In the case of `FC(F)(F)C(F)(F)C(F)(F)C(F)(F)C(F)(F)C(F)(F)CCI`, the “viability change, negative = cytotoxic” value is 0.131% [at 42.5 µM].

In the case of `O=C(O)Cn1c(C(=O)Nc2nc(-c3ccccc3Cl)cs2)cc2ccccc21`, the “viability change, negative = cytotoxic” value is -3.44% [at 42.5 µM]. The same measure, in the same setting: to `N#Cc1cc2ccccc2c2ccccc12` belongs 1.76%; to `CC1(C)CCC(C)(C)c2cc(NC(=O)c3ccc(C(=O)O)cc3)ccc21`, -18.8% [at 42.5 µM]. Still for that read-out and setting: to `Cc1cccc(C(C)(C)C)c1O` belongs -2.71%; to `CN(C(=O)CCCOc1ccc2[nH]c(=O)ccc2c1)C1CCCCC1`, -16.4% [at 42.5 µM]. Regarding `CCN(CCO)CCCC(C)Nc1ccnc2cc(Cl)ccc12` (stereo not given), the viability change, negative = cytotoxic was 1.32% [at 8.39 µM]. On the same count and under the same terms, with `CCOc1ccc(NC(=O)CC(C)=O)cc1` the figure was -0.5%; with `O=C(O)/C=C/c1cnc[nH]1`, 0.0756%. `CCCCCCCCCCCCCCCBr`: the “viability change, negative = cytotoxic” value is 0.123% [at 42.5 µM].

Turning to `CC(C)c1ccc2c(C(C)C)cc(C(C)C)c(S(=O)(=O)O)c2c1`, the “viability change, negative = cytotoxic” value was -6.71%.

For the molecule `O=C(O)[C@@H]1[C@H]2C[C@H]3c4[nH]c5ccccc5c4CCN3C[C@@H]2CC[C@@H]1O`, the “viability change, negative = cytotoxic” value was -0.818% [at 42.5 µM]. As for `CCN(CC)CCc1nc(-c2ccccc2)no1`, the “viability change, negative = cytotoxic” value was -0.0186% [at 42.5 µM]. Still for that read-out and setting: with `COc1cc(C(C)(C)C)c(O)c(C(C)(C)C)c1` the figure was 2.35%; with `Nc1nc(N)c2nc(CNc3ccc(C(=O)N[C@@H](CCC(=O)O)C(=O)O)cc3)cnc2n1`, 11.2%.

For the molecule `Cn1sccc1=O`, the Potency is 27.3 µM (active). For `C[C@@H](C1=C(CCN(C)C)Cc2ccccc21)c1ccccn1`, the “viability change, negative = cytotoxic” value is -22.7% [at 42.5 µM]. Still for that read-out and setting: with `COCCCCCCCCOCCC[Si](C)(O[Si](C)(C)C)O[Si](C)(C)C` the figure was 11.3%; with `CCOc1nc2cccc(C(=O)O)c2n1Cc1ccc(-c2ccccc2-c2nn[nH]n2)cc1`, 0.304% [at 42.5 µM]; with `O=C1CCCCCO1`, 0.213%. Same read-out and setting: with `CC(CN)CCCN` (stereo not given) the figure was 0.346%; with `COc1ccc(C(C)=O)cc1`, 4.89%; with `Cn1c(=O)c2c(ncn2CC(O)CO)n(C)c1=O` (stereo not given), 1.93% [at 42.5 µM]. As to `COc1ccc(OC)c(OC)c1`, the “viability change, negative = cytotoxic” value is -0.388%. On the same count and under the same terms, with `O=S(=O)(O)c1ccc(O)c2ncccc12` the figure was 15.1%; with `CCOc1ccc2[nH]cc(C(=O)NCc3ccccc3)c(=O)c2n1`, -0.921%; with `CN1CCN(C2=Nc3ccccc3Sc3ccc(Cl)cc32)CC1`, -15.9% [at 42.5 µM].

With `NC(N)=NN=C(/C=C/c1ccc([N+](=O)[O-])o1)/C=C/c1ccc([N+](=O)[O-])o1`, the Potency is 2.37 µM (active).

As for `O=C(O)c1cn(C2CC2)c2cc(Cl)c(F)cc2c1=O`, the “viability change, negative = cytotoxic” value was 8.08% [at 42.5 µM]. The same measure, in the same setting: to `CC(C)c1cccc(C(C)C)c1NC(=O)NS(=O)(=O)c1cc(C(C)(C)O)co1` belongs 2.2%.

Consider `O=C(O)Cc1sc(-c2ccccc2)nc1-c1ccc(Cl)cc1`, for which the “viability change, negative = cytotoxic” value was -5.15% [at 42.5 µM]. In the case of `Cc1ccccc1N=Nc1ccc(N=Nc2c(O)ccc3ccccc23)c(C)c1`, the “viability change, negative = cytotoxic” value is -7.14% [at 42.5 µM]. Same read-out and setting: with `O=C(O)COC(=O)Cc1ccccc1Nc1c(Cl)cccc1Cl` the figure was 0.0751% [at 42.5 µM]; with `CCCCCCCCC(CO)CCCCCC` (stereo not given), 4.7%; with `CCOC(=O)C1=C(C)NC(C)=C(C(=O)OC)C1c1cccc([N+](=O)[O-])c1` (stereo not given), -21% [at 42.5 µM]. Still for that read-out and setting: to `Cc1ccc(C(C)c2ccc(C)c(C)c2)cc1C` belongs -1.04%.
